An excerpt weighted towards active compounds, which were near 0.96% of everything screened.
A488 fluor = qHTS Assay for Spectroscopic Profiling in A488 Spectral Region; max dye equivalency, M; compound autofluorescence, A488 spectral region, dye equivalency; Compound Type: qHTS ECL - MLSMR; hit rate 0.1% among 59,000
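Spectroscopic profiling in the A488 region: compounds in pH 8.0 Tris (100 mM), 15 min RT, CCD imaging with 480 nm excitation and 540 nm emission; responses normalized against A488 dye standards.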
Texas Red fluor = qHTS Assay for Spectroscopic Profiling in Texas Red Spectral Region | Compound fluorescence, Texas Red channel, 547/618 nm; hits give high values | max dye-equivalent concentration, M | hit rate 0.06% among 59,000; in the data active = max dye-equivalent concentration above about 10 nM; inconclusive = between about 1.1 nM and that limit
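Texas Red-region profiling: compounds in 100 mM Tris pH 8.0 were read at 547/618 nm after 15 min at room temperature. Intensities were normalized against a six-point Texas Red standard series to give dye-equivalent concentration.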
Rhodamine fluor = qHTS Assay for Spectroscopic Profiling in Rhodamine Spectral Region | AID 594, 2007 | Rhodamine-region fluorescence, 547/598 nm, Tris buffer; hits give high values | hit rate 0.05% among 59,000 | max dye-equivalent concentration, M; in the data active = max dye-equivalent concentration above about 11 nM; inconclusive = between about 1.1 nM and that limit
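Intensities are converted to rhodamine-equivalent concentration using a six-point rhodamine standard on each plate. Compounds sit 15 min at room temperature in 100 mM Tris buffer, pH 8.0; read uses the 547/598 nm excitation/emission pair.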
Resorufin autofl = qHTS Assay for Spectroscopic Profiling in Resorufin Spectral Region; Compound fluorescence, resorufin region 547/598 nm, buffer; hits give high values; max dye-equivalent concentration, M; hit rate 0.04% among 59,000
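Intrinsic fluorescence profiled in the resorufin window (ex 547 nm, em 598 nm) after 15 min at room temperature in pH 8.0 Tris buffer (100 mM); responses normalized against a six-point resorufin standard series as dye-equivalent concentration.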
A647 autofl = qHTS Assay for Spectroscopic Profiling in A647 Spectral Region | Compound fluorescence, A647 channel (570/671 nm), Tris buffer | max dye-equivalent concentration, M | 59,000 tested, under 10 active;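 note: values scaled relative to a standard on each plate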
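Compounds pinned into 100 mM Tris pH 8.0, 15 min at room temperature, then read with 570 nm excitation/671 nm emission filters. Fluorescence normalized to an on-plate six-point Alexa 647 standard curve, giving dye-equivalent concentration per compound concentration.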
Fluorescein fluor = qHTS Assay for Spectroscopic Profiling in Fluorescein Spectral Region | Compound autofluorescence, 480/540 nm, fluorescein-equivalent; hits give high values | hit rate 0.91% among 59,000 | AID 593, 2007 | max fluorescein-equivalent concentration, M; in the data active = max fluorescein-equivalent concentration above about 10 nM; inconclusive = between about 1.1 nM and that limit
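Tris 100 mM pH 8.0; 15 min RT; CCD read, ex 480/em 540 nm. Output: fluorescein-equivalent concentration per compound concentration, from six-point dye series on each plate.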
* marks the source's active call; other numbers are inactive results; i = inactive; ? = inconclusive; ! = not active in a repeat. Unless noted, the rule behind the calls is not given here.

SMILES	A488 fluor	Texas Red fluor	Rhodamine fluor	Resorufin autofl	A647 autofl	Fluorescein fluor
C=CCN1C(=O)C2(c3ccccc31)C1CCCC=C1C(C#N)=C(N)C2(C#N)C#N (centres undefined)	i	i	i	i	1.5e-08	i
N#CC1=C(N)SC(N)=C(C#N)C1CCc1ccccc1	i	i	i	i	1.2e-08	1.2e-08M*
C=CCOc1ccc(CNc2nn[nH]n2)cc1	i	?	i	i	6.9e-09	i
O=C(CCN1CCOCC1)Nc1ccc(F)cc1F	i	i	i	i	1.7e-08	i
Nc1nc2nc(SCC(=O)N3CCCc4ccccc43)[nH]c2c(=O)[nH]1	i	?	i	i	1e-09	i
COc1ccc(NC(=O)CN2CCC(C)CC2)cc1	i	i	i	i	3.8e-08	i
O=C(c1ccco1)[C@@H]1[C@@H]2C(=O)N(c3ccc(Br)cc3)C(=O)[C@@H]2C2c3ccccc3C=CN21 (some centres undefined)	i	?	i	i	4.2e-09	?
CCOC(=O)CN=C1CC(C)(C)CC2=C1Sc1ncnc(N(C)C)c1N2	?	i	?	?	1e-09	3.4e-08M*
CC(=O)Nc1nc2n(n1)C(c1ccc(F)cc1)C=C(c1ccccc1)N2 (centres undefined)	i	i	i	i	4.1e-08	1.4e-08M*
CCOC(=O)c1c(C)oc2c1c(/C=N/c1ccccn1)c(O)c1ccccc12	i	i	i	i	1e-09	2.2e-08M*
O=C(CN1CCCC1)Nc1ccc(NC(=O)Nc2ccccc2Cl)cc1	i	i	i	i	1e-09	?
CCC1C2CN(C(C)=O)CC=C2C(C#N)=C(N)C1(C#N)C#N (centres undefined)	i	i	i	i	1.2e-08	?
CN(C)C(=O)c1ccc(Oc2ccc(C(=O)N(C)C)cc2)cc1	i	?	i	i	1.7e-08	i
COc1ccc(-c2nnc(-c3ccc(N(C)C)cc3)o2)cc1	i	?	i	i	9.2e-09	i
CN(C)CCNC(=O)COc1cccc(Cl)c1	i	i	i	i	1e-09	i
Cc1nc(SCc2nnc(-c3ccc(Cl)cc3)o2)c2c3c(sc2n1)CCC3	i	i	i	i	7.3e-09	i
CCOc1cccc2cc(C(=O)N3CCc4ccccc43)c(=O)oc12	i	2.3e-08M*	1.1e-08M*	?	1e-09	?
COc1ccc(-c2ccc(-c3noc(-c4ccccc4C)n3)c(OC)n2)cc1	i	?	i	i	1e-09	1.2e-08M*
CCN1C(=O)/C(=C2/SC(C)=C(C)N2CC)SC1=S	?	i	i	i	1e-09	7.1e-08M*
N#Cc1cccc(-c2nc3cnc(Nc4ccccc4)nc3n(C[C@H]3CCCO3)c2=O)c1	i	i	i	i	1.8e-09	1.3e-08M*
O=C(NCc1nc(-c2ccccc2)no1)c1ccc(Br)o1	i	i	i	i	1e-09	i
COc1ccc(C2C=C(c3ccc(Br)cc3)Nc3nc(N4C(=O)CCC4=O)nn32)cc1 (centres undefined)	i	i	i	i	4.1e-09	1.1e-08M*
Cc1ccc(C2NC(=O)c3c(sc4c3CCN(C)C4)N2)o1 (centres undefined)	i	i	i	i	4e-08	1.2e-08M*
CN(C)c1ccc(-c2nnc(-c3ccc(S(=O)(=O)C(F)F)cc3)o2)cc1	i	i	i	i	2.5e-08	2e-08M*
Cc1c(-n2cc(C(=O)c3ccccc3O)cc(C#N)c2=O)c(=O)n(-c2ccccc2)n1C	?	i	i	i	2.3e-08	3.7e-08M*
SMILES	A488 fluor	Texas Red fluor	Rhodamine fluor	Resorufin autofl	A647 autofl	Fluorescein fluor
CN(C)C(=O)c1ccc(-c2cncnc2N(C)Cc2ccco2)cc1	i	i	i	i	2.4e-08	?
COCCn1c(=O)c(-c2cccs2)nc2cnc(Nc3ccccc3)nc21	i	i	i	i	2.6e-08	2.7e-08M*
CCOC(=O)CCSc1nc(C)cc(C(F)(F)F)c1C#N	i	i	i	i	1e-09	1.5e-08M*
COC(=O)c1ccc(C2/C(=C(/O)c3ccc(OC(C)C)cc3)C(=O)C(=O)N2c2cc(C)on2)cc1 (centres undefined)	i	?	i	i	8e-09	i
O=C(COc1ccc(F)c(Cl)c1)c1ccc[nH]1	i	?	i	i	9.8e-09	i
COc1ccccc1C1C=C(c2ccc(Cl)cc2)Nc2nc(NS(C)(=O)=O)nn21 (centres undefined)	i	?	i	i	2.3e-08	1.5e-08M*
Cc1ccc(S(=O)(=O)c2cc3c(=O)n4ccccc4nc3n(Cc3ccco3)c2=N)cc1C	i	i	i	i	4.1e-08	1.2e-08M*
CN1CCC2(CC1)C1CN(C)CC=C1C(C#N)=C(N)C2(C#N)C#N (centres undefined)	?	i	i	i	2.1e-09	6e-08M*
COc1cccc(Cn2c(=O)c(-c3cccc(C#N)c3)nc3cnc(Nc4ccccc4)nc32)c1	i	i	i	i	3.1e-08	1.3e-08M*
NS(=O)(=O)c1cc2c(cc1Cl)N[C@@H](CC1CCCC1)NS2(=O)=O	i	i	i	i	1e-09	i
O=C(c1ccco1)[C@@H]1[C@@H]2C(=O)N(c3ccc(F)cc3)C(=O)[C@@H]2C2c3ccccc3C=CN21 (some centres undefined)	i	?	i	i	5.7e-09	1.3e-08M*
O=C(Nc1ccccn1)NC(C(F)(F)F)C(F)(F)F	i	?	i	i	6e-09	i
COc1ccc(CNC(=O)C(C#N)c2nc3ccccc3nc2N2CCN(C)CC2)cc1 (centres undefined)	i	i	i	i	1.5e-09	i
COc1ccc(CNC(=O)C(C#N)c2nc3ccccc3nc2N2CCCC2)cc1 (centres undefined)	2.1e-08M*	i	i	i	1e-09	3.5e-07M*
CCCCC1CCC(C(=O)NC2CCS(=O)(=O)C2)CC1 (centres undefined)	i	i	i	i	7.9e-09	i
Cc1ccc(/C=c2\sc3nc(-c4ccco4)nn3c2=O)o1	i	i	i	i	1.9e-08	1.5e-08M*
NS(=O)(=O)c1cc2c(cc1Cl)NCNS2(=O)=O	i	i	i	i	1.5e-08	1.1e-08M*!
COc1cccc2c1C(=O)c1c(O)c3c(c(O)c1C2=O)C[C@](O)(C(C)=O)C[C@H]3O[C@@H]1C[C@H](N)[C@H](O)[C@H](C)O1	?	5.9e-08M*	6e-08M*	4.5e-08M*	7e-09	2e-07M*
O=S(=O)(CCn1cccc1)CCn1cccc1	i	i	i	i	1e-09	1e-08M*

Screening results from PubChem BioAssay.
